Bioassay records from PubChem BioAssay.
Rows were chosen to be rich in hits. Some 10% of all compounds tested hit in one or more screens of this group.
HPGD inh: qHTS Assay for Inhibitors of HPGD (15-Hydroxyprostaglandin Dehydrogenase); 15-hydroxyprostaglandin dehydrogenase [NAD(+)] (Homo sapiens), P15428; purified HPGD, NADH fluorescence kinetic, PGE2 substrate; Potency, µM, for inactives: top-dose activity change, negative = inhibition, actives largely listed as inhibitors; 150,000 tested, 4.3% active; AID 894, 2007; also: potency is read from the fitted curve at half-maximal effect
Target sequence (P15428 whole entry, looked up): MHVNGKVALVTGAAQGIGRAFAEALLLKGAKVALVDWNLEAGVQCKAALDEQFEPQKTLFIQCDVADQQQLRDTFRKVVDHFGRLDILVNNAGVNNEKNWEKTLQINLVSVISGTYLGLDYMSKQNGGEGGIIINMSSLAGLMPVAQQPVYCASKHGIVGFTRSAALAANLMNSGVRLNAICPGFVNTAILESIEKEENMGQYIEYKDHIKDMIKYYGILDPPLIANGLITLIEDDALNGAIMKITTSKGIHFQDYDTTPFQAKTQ
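NADH formation kinetics: reaction with 30 uM PGE2 and 1 mM NAD+ (final), 20 nM enzyme, Tris-HCl pH 8 with Tween 20, after 15 min compound preincubation at room temperature. Fluorescence change, last versus first of five reads.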
IMPase cell inh: qHTS Assay for Identifying the Cell-Membrane Permeable IMPase Inhibitors. Inositol monophosphatase 1 (Rattus norvegicus), P97697. CHO-M1 cells, IP1 accumulation, HTRF TR-FRET ratio. inhibition (IP1 accumulation), % at 46.1 µM. 120,000 tested, under 10 active. AID 901, 2007; active = well fitted curve in the direction sought with a large enough effect in the signal ratio, not every such curve was filed as active; inconclusive = small, poorly fitted or top-dose-only effect, or a change in a side signal; inactive = no such curve, though single readings can be large or run the other way; the % refers to the signal ratio;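 also: cells stimulated with carbachol in lithium chloride buffer; plate controls were DMSO basal wells for no effect and reference inhibitor wells for full effect; higher means more IMPase inhibition seen as more IP1 and lower FRET ratio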
Target sequence (P97697 whole entry, looked up): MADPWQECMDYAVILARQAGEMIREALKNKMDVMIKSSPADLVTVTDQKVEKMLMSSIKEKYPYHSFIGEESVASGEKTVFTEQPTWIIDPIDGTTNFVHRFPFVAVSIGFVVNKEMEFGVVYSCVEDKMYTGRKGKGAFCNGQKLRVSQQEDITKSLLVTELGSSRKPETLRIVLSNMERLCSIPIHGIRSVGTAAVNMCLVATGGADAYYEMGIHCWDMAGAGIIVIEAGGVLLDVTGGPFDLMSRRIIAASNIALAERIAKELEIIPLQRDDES
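In this qHTS, compounds (final up to 46 uM) act on CHO-M1 cells that are then activated through the M1 receptor with carbachol, in pH 7.4 buffer containing 50 mM LiCl, for 30 min. IP1 accumulation is quantified by the IP-One immunoassay.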
PNC assembly inh: High Content Assay for Compounds that inhibit the Assembly of the Perinucleolar Compartment; activity change (PNC), negative = inhibition, % at 10 µM; PC3M PTB-GFP, PNC prevalence imaging, 16 h; stronger effect = lower value; 140,000 tested, 3.1% active;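 active = readout at or below -70, meaning at least 70% loss of cells showing the perinucleolar compartment, a nuclear body marking cancer cells; inconclusive = readout between -30 and a set limit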;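 also: plate controls were DMSO wells for no effect and camptothecin positive control wells for full effect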
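Read-out is percentage of cells bearing a perinucleolar compartment, from automated 20x imaging of fixed, Hoechst-stained PC3M PTB-GFP cells. Cells were seeded 4 h, then exposed 16 h to compound (23 nl of library stock) in duplicate plates.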
ALDH1A1 inh: qHTS Assay for Inhibitors of Aldehyde Dehydrogenase 1 (ALDH1A1). Aldehyde dehydrogenase 1A1 (Homo sapiens), P00352. Purified ALDH1A1, NADH fluorescence, propionaldehyde substrate. Potency, µM (doses to about 75.3 µM), inactives show at the top dose activity, negative = inhibition, usual class: inhibitors. 220,000 tested, 7.3% active. AID 1030, 2008;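 also: potency is read from the fitted curve at half-maximal effect; plate controls were no enzyme wells and a reference inhibitor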
LMNA splice mod: qHTS Assay for Modulators of Lamin A Splicing. Potency, µM (series often up to 46.1 µM), inactives show at the top dose ratio change, negative = inhibition, actives largely listed as inhibitors. 200,000 tested, 0.01% active. HeLa LMNA splicing GFP/RFP minigene ratio, 48 h. AID 1487, 2009; active = well fitted inhibition curve with a large enough effect in the signal ratio, with a control signal flat, not every such curve was filed as active; inconclusive = small, poorly fitted or top-dose-only effect, or effect the other way, or a change in a side signal; the % refers to the signal ratio; also: potency is read from the fitted curve at half-maximal effect
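S3 HeLa cells stably expressing lamin A-EGFP splicing minigene plus DsRed2, 600 cells/well, 48 h compound exposure at 37C. Laser-scanning cytometry; analysed as GFP (500-530 nm)/RFP (575-640 nm) total intensity ratio; 0.5% DMSO vehicle.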
Luc counter: Counterscreen for Luciferase (Kinase-Glo TM) Inhibition | Luciferin 4-monooxygenase (Photuris pensylvanica), Q27757 | Kinase-Glo luciferase, ATP luminescence, 8 min | Potency, µM (titrated, usually from 38.3 µM), without a hit: at the highest dose activity change, negative = inhibition, most hits filed as inhibitors | 200,000 tested, 0.28% active | AID 1379, 2008; active = well fitted inhibition curve with a large enough effect; inconclusive = small, poorly fitted or top-dose-only effect; also: potency is read from the fitted curve at half-maximal effect; nearly all actives have a fitted effect of over 60% in size
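Substrate mix (final 50 mM imidazole pH 7.2, 50 mM KCl, 7 mM MgCl2, 10 uM ATP, 0.01% Tween 20, 0.05% BSA) plus pin-tool compound, then Kinase-Glo detection mix; 8 min ambient, luminescence read.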
* hit, by the source's call; i = inactive; ? = inconclusive; · = no result given; ! = not confirmed by another sample; [ ] = dose if it differs, or a comment. Unless noted, calls follow the shape of the dose curve; as a rule, active = well fitted inhibition curve with a large enough effect (not every such curve was filed as active); inconclusive = small, poorly fitted or top-dose-only effect, or another doubt; inactive = no such curve, though single readings can be large or run the other way. Unless noted, % is scaled to controls: 0 for no effect and ±100 for the full control effect.

SMILES	HPGD inh	IMPase cell inh	PNC assembly inh	ALDH1A1 inh	LMNA splice mod	Luc counter
CCn1cc(C(=O)NCc2ccco2)c(=O)c2cc(S(=O)(=O)N3CCCC3)ccc21	·	·	·	25.1µM*	·	3.5%
Cc1ccc(C(=O)CNc2ccc(Cl)cc2)cc1	·	·	·	10µM*	·	0.3%
COc1ccc(CN(C(=O)/C=C/c2ccco2)C2CCS(=O)(=O)C2)cc1 (centres undefined)	·	·	·	14.1µM*	·	·
COC(=O)c1cn(CCOc2ccc(C)cc2)c2ccccc12	-19.6%	6.1	-82.3*	2.8%	?	-1.3%
OC[C@@H]1[C@@H](c2ccc(F)cc2)C(c2ccc(F)cc2)=NN1c1ccccc1	?	·	·	?	·	4.7%[39.9 µM]
O=C(CSc1nnc(SCc2cccc3ccccc23)s1)N/N=C/c1c[nH]c2ccccc12	-9.4%	-1.3	9.4	14.1µM*	?	2.0%
COc1cc(/C=C2/NC(=O)N(Cc3ccccc3F)C2=O)cc(OC)c1O	·	·	·	10µM*	·	·
Cc1ccc(N2C(=O)CS(=O)(=O)C23C(=O)N(Cc2ccccc2C)c2ccccc23)cc1Cl (centres undefined)	·	·	·	·	-4.2%[46 µM]	·
CCc1ccc(C2CC(c3ccco3)=NN2S(C)(=O)=O)cc1 (centres undefined)	-4.4%	5.6	41.0	?	13.5%[0.0737 µM]	11.2µM*
COc1ccc(CCNC(=O)CSc2nnc(-c3ccccc3)o2)cc1OC	-21.5%	-2.3	8.2	0.8%	10.5%	-2.7%
O=[N+]([O-])c1ccc2c(c1)[nH]c(=S)n2-c1ccccc1	·	·	·	3.98µM*	·	0.2%
NC1=NC(=O)/C(=C/c2cccs2)S1	-51.8%	1.3	-14.1	-5.7%	-11.0%	-28.7%
CC(C)N(Cc1cc2ccccc2[nH]c1=O)C(=O)c1ccco1	·	·	·	17.8µM*	·	0.0%
COC(=O)N/N=C/c1ccc(OC(=O)c2ccco2)c(OC)c1	·	·	·	3.7%	·	·
CN1CCN(C(=O)c2ccc(CS(=O)(=O)c3c(Cl)cccc3Cl)o2)CC1	-10.1%	-10.9	-2.7	-3.8%	0.8%	0.2%
COc1ccc(OCc2nn3c(-c4ccco4)nnc3s2)cc1	·	11.6	?	31.6µM*	-16.4%	·
CCCc1cc(C(=O)Cc2ccc(F)cc2)c(O)cc1O	-23.2%	-0.5	16.6	-1.1%	?	-2.5%
C=C(C)C(O)/C=C/c1ccc(Br)cc1 (centres undefined)	-1.8%	·	·	5.0%	·	-4.5%
CCC(CC)C(=O)Nc1nnc(SCc2cc(=O)n3cccc(C)c3n2)s1	·	·	·	·	0.7%[46 µM]	·
CCc1cccc(CC)c1NC(=O)COC(=O)c1ccc2c(c1)S(=O)(=O)c1ccccc1C2=O	-11.0%	-13.0	-22.2	17.3%	-9.8%	-0.4%
CC1(C)C=Cc2cc3ccc(=O)oc3cc2O1	i	·	·	?	·	-1.9%
COc1cccc(C(=O)Nc2cccc(OCc3cc(=O)n4cccc(C)c4n3)c2)c1	·	·	·	·	1.2%[46 µM]	·
Cc1cn(C)c(CC(=O)N2CCN(c3ccccc3F)CC2)c1C(=O)O	·	·	·	·	9.8%[46 µM]	·
Cc1ccc(-c2cc3nc(-c4ccccc4)cc(C(F)(F)F)n3n2)cc1	·	0.5	·	·	·	·
COc1ccc(OC)c(NC=C2C(=O)OC3(CCCCC3)OC2=O)c1	?	6.4	-5.6	0.0891µM*	-12.9%	-0.7%
SMILES	HPGD inh	IMPase cell inh	PNC assembly inh	ALDH1A1 inh	LMNA splice mod	Luc counter
CCC1=C2CC[C@H]3C(=O)N(c4ccccc4)C(=O)[C@H]3[C@H]2[C@@]2(C)C(=O)N(Cc3ccccc3)C(=O)N2C1=O	-11.5%	·	·	20µM*	·	-8.0%
O=C(Nc1ccc2ccccc2c1)c1cnccn1	-8.8%	10.5	14.1	-9.4%	4.6%	-9.4%
COC(=O)[C@@]1(Cc2ccc(F)cc2)[C@H]2c3cc(C(=O)N4CCCC4)n(Cc4ccc(C)o4)c3C[C@H]2CN1C(=O)c1ccccc1	22.4µM*	·	·	-2.0%	·	-3.8%
O=C(CN(c1ccccc1)S(=O)(=O)c1ccccc1)NCCSCc1ccco1	-8.5%	-4.2	6.0	10µM*	10.6%	-0.1%
COCCn1c(C)cc(C(=O)CSc2nc3ccccc3c(=O)[nH]2)c1C	15.8µM*	13.1	?	6.5%	?	-2.8%
OCCN[C@@H]1c2cc(Cl)ccc2-c2c(Cl)cc(Cl)cc21	3.6%	·	·	4.2%[13.5 µM]	·	-1.5%[7.66 µM]
CC(=O)Oc1cc(OC(C)=O)c2c(=O)cc(-c3ccc(OC(C)=O)c(OC(C)=O)c3)oc2c1	-16.6%	7.4	·	-7.9%	·	-14.9%
Cc1ccc(NS(=O)(=O)c2ccc3nc(-c4ccccc4)[nH]c3c2)c(Cl)c1	·	4.6	·	·	·	·
COc1c(Br)cc2c(C)c(C(=O)O)oc2c1Br	14.1µM*	·	25.1	?	?	4.5%
CC(C)C(c1nnnn1Cc1ccc2c(c1)OCO2)N1CCN(C)CC1 (centres undefined)	-9.6%	-2.9	-100.0*	-0.5%	-7.3%	0.2%
O=c1c2ccccc2sn1-c1ccc(S(=O)(=O)N2CCCC2)cc1	0.708µM*	2.6	-1.8	0.891µM*	-2.0%	-3.4%
O=[N+]([O-])c1ccc(Nc2nc(NC3CCCCC3)nc(N3CCCC3)n2)cc1	·	·	·	12.6µM*	·	0.8%
CCc1nnc(NC(=O)NCN2C(=O)C3C4C=CC(C4)C3C2=O)s1 (centres undefined)	7.8%	1.4	13.9	-8.5%	2.0%	-2.0%
O=C(Cn1c(SCc2ccc(F)cc2)nc2cccnc21)Nc1ccccc1F	·	·	·	·	10.7%[46 µM]	·
CN1CCc2c(cc(O)c(O)c2Cl)C(c2cccc(Cl)c2)C1 (centres undefined)	7.1%	·	·	-3.8%	?	-1.0%
O=C(CSc1nnc(COc2cccc3cccnc23)o1)N1CCCC1	·	·	·	3.7%	4.2%[46 µM]	-1.1%
FC(F)(F)c1cccc(NC(=S)NCc2ccccc2)c1	28.2µM*	10.5	15.1	7.0%	11.9%	-1.6%
COc1ccc(CC(=O)OCC(=O)Nc2cccc(Cl)c2)cc1	·	·	·	2.1%	5.5%[46 µM]	-0.2%
COc1cccc(N2C(C(C)=O)=NN(c3ccccc3)C2c2ccc(N3CCOCC3)cc2)c1 (centres undefined)	-6.9%	·	?	14.1µM*	?	-6.7%
Fc1ccc(Nc2ccnc(-c3ccoc3)n2)cc1	·	·	·	31.6µM*	?	·
